Source: PubChem BioAssay AID652180 (National Center for Advancing Translational Sciences (NCATS), 2013)
Inconclusive results are not listed. Calls of active or inactive are those of the source. Calls come from the whole dose curve; as a rule, active = well fitted inhibition curve with a large enough effect; inconclusive = small, poorly fitted or top-dose-only effect; inactive = no such curve, though single readings can be large or run the other way.

Experiment: qHTS Assay for Lipid Storage Modulators: 3T3L1 Assay against Probe and Analogs
Conditions: 3T3-L1 lipid droplets, BODIPY imaging, oleic acid, 18-24 h; series mostly up to 46.1 µM
Excerpt: Storing lipids as a reservoir for energy or the anabolism of elementary metabolites is a common feature of probably all cells and is conserved from bacteria to humans. The universal cellular lipid storage organelle is the so-called lipid storage droplet (LD). Although ubiquitous, LDs share a simple structure composed of a hydrophobic core that harbors the storage lipids, which is shielded by a droplet-specific phospholipid monolayer to which proteins are attached. The current model of LD biogenesis involves an incorporation of the lipid core into the membrane leaflets of the endoplasmic reticulum (ER) followed by a subsequent budding-like maturation of a LD, which ultimately pinches off. Once released, LD volume can increase by localized lipogenesis or fusion of existing droplets. Storage lipids are re-mobilized enzymatically by lipase activity. Lipase regulation in the adipocyte is heavily studied and involves multiple components including catecholamine signaling, the LD-associated proteins Perilipin and comparative gene identification-58 (CGI-58) and at least two lipases named hormone sensitive lipase (HSL) and adipocyte triglyceride lipase (ATGL). LD regulation outside of the adipocyte is poorly understood and only few components are known. However, there is an urgent need to learn more about ectopic fat depots as mislocalized storage of lipids, for example in the liver or muscle, is an eminent health problem associated with insulin resistance or the metabolic syndrome. We developed a laser-scanning cytometer assay to enable 1,536-well screening and combined the results of the small molecules screen with an RNAi database based on lipid storage. In this assay we tested analogs of the probe against a mammalian cell line (3T3L1), to see if these small molecules could disrupt lipid storage. NIH Molecular Libraries Probe Production Centers Network [MLPCN] NIH Chemical Genomics Center [NCGC] MLPCN Grant: MH085686 Assay Submitter (PI): Mathias Beller, Max-Planck-Institut fur Biophysikalische Chemie
3T3L1 cells were obtained from ATCC (CL-173). 4 uL of cells at 1.25 X 105 cell/mL were dispensed into 1536 well Poly-D-Lysine coated black with clear bottom imaging plates (Corning, #7356) to obtain 500 cells/well, and cultured at 37 °C, 95% humidity, and 5% CO2 overnight. The culture medium used was OPTI-MEM containing 5% fetal bovine serum (FBS). Triacsin C (Sigma-Aldrich T-4540), an inhibitor of long-chain fatty acyl CoA synthetase that blocks synthesis of triglycerides, was used as a positive control for lipid under-storage. A total of 23 nL of compounds dissolved in DMSO at different concentrations were transferred to the assay plates using a Kalypsys 1536-pin tool, the final DMSO concentration was 0.46%. One microliter of oleic acid at 400 uM (Calbiochem, #4954) was added to induce lipid droplet formation in the cells, and the plates were lidded. After 18-24 hours of incubation at 37 °C, 95% humidity, and 5% CO2, cells were fixed (8 % paraformaldehyde in PBS, 30 min, room temperature), washed three times with PBS, then stained for lipid droplet and nucleus using 4uL of PBS solution containing BODIPY lipid dye 493/503 (1:2000 dilution, Life Technologies, #3922) and Hoechst 33342 (1:1000, Life Technologies, #H3570) with Washer dispenser EL406(Biotek). Images were acquired using InCell 2000 (GE). Number of cells, number of lipids and sizes of lipids were analysis using GE Investigator software.

Potency, active:
CCOc1ccc(CCNC(=O)c2cc3sccc3n2C(C)C)cc1OCC 29.6 nM
CCOc1ccc(CCNC(=O)c2cc3sccc3n2CC=C(C)C)cc1OCC 833 nM
CCOc1cc(CCNC(=O)c2cc3sccc3n2Cc2ccccc2)cc(F)c1OCC 52.6 nM
O=C(O)c1cccc(-c2noc(-c3ccccc3F)n2)c1 2640 nM
CCOc1ccc(CCNC(=O)c2cc3sccc3[nH]2)cc1OCC 4690 nM

Potency, inactive:
CN(C)Cc1ccc(-c2nc3cccc4c3n2CCNC4=O)cc1
O=C(NC1CCCc2c1cnn2-c1ccc(F)cc1F)c1ccsc1 (stereo not given)
O=C(NC1CCCc2c1cnn2-c1ccc(F)cc1F)c1cccs1 (stereo not given)
CCOC(=O)C1CCN(C(=O)C(C)(C)NC(=O)Nc2ccc3c(c2)CCC3)CC1
O=C(NC1CCCc2c1cnn2-c1ccc(F)cc1F)c1ccncc1 (stereo not given)
CCn1c(C(=O)NCCc2ccc(OC)c(OC)c2)cc2sccc21
CC(C)(C)OC(=O)NCCOCCOCCOc1ccc(-n2ncc3c2CCCC3NC(=O)c2ccccn2)cc1 (stereo not given)
CN(C)CC(=O)NC1CCCc2c1cnn2-c1ccc(F)cc1F (stereo not given)
C[C@@H](NCCCc1cccc(C(F)(F)F)c1)c1cccc2ccccc12
O=C(NC1CCCc2c1cnn2-c1ccc(F)cc1F)c1cccc(=O)[nH]1 (stereo not given)
CCOc1ccc(CCNC(C)=O)cc1OCC
CCOc1ccc(CCNC(=O)C2=C(C)OCCO2)cc1OCC
Cc1cccc(-c2ccc3ncnc(NCc4cccc(F)c4)c3c2)c1
O=C(NC1CCCc2c1cnn2-c1ccc(F)cc1F)c1ccccc1 (stereo not given)
CCOC(=O)C1CCN(C(=O)C(C)(C)NC(=O)Nc2ccc([N+](=O)[O-])cc2)CC1
COc1ccc(-n2ncc3c2CCCC3NC(=O)c2ccccn2)cc1 (stereo not given)
O=C(NC1CCCc2c1cnn2-c1ccc(F)cc1F)c1cnccn1 (stereo not given)
CCOc1ccc(CCNC(=O)c2ccc(N3N=C(C)CC3=O)cc2)cc1OCC
O=C(Cc1ccccc1)NC1CCCc2c1cnn2-c1ccc(F)cc1F (stereo not given)
O=C(Nc1cccc2nn(-c3ccc(F)cc3)cc12)c1ccccn1
CCOc1ccc(CCNC(=O)c2ccc3[nH]ccc3c2)cc1OCC
O=C(NC1CCCc2c1cnn2-c1ccc(F)cc1F)c1ccccn1 (stereo not given)
O=C(NC1CCCc2c1cnn2-c1ccc(F)cc1F)c1ccc(C2(C(F)(F)F)N=N2)cc1 (stereo not given)
COc1nc(-c2ccc3c(c2)OCO3)n(-c2ccc(NC(=O)CSc3ccccc3)cc2)n1
O=C(N[C@H]1CCCc2c1cnn2-c1ccc(F)cc1F)c1ccccn1
CCOC(=O)C1CCN(C(=O)C(C)(C)NC(=O)Nc2ccc(N)cc2)CC1
Cc1cn(-c2cc(NC(=O)c3ccc(C)c(Nc4nccc(-c5cccnc5)n4)c3)cc(C(F)(F)F)c2)cn1
CCOC(=O)C1CCN(C(=O)C(C)(C)NC(=O)Nc2cccc(-c3csc(C)n3)c2)CC1
CC(C)(C)OC(=O)NCCOCCOCCOc1cccc(-n2ncc3c2CCCC3NC(=O)c2ccccn2)c1 (stereo not given)
CC(C)(C)OC(=O)NC1CCCc2c1cnn2-c1ccc(F)cc1F (stereo not given)
O=C(NC1CCCc2c1cnn2-c1ccc(F)cc1F)C1CCCCC1 (stereo not given)
O=C(NC1CCCc2c1cnn2-c1ccc(F)cc1F)C1CCCCN1 (stereo not given)
CCOC(=O)C1CCN(C(=O)C(C)(C)NC(=O)Nc2ccc3sccc3c2)CC1
O=C(c1cc2sccc2n1Cc1ccccc1)N(CCc1ccc(O)c(O)c1)Cc1ccccc1
CCOc1ccc(CCNC(=O)c2cnon2)cc1OCC
